# Reference: PubChem BioAssay AID463215 (Sanford-Burnham Center for Chemical Genomics, 2010)
# Hit rate of the full screen: of about 4,600 compounds, about 2,900 (63%) were called active. The set was probably picked from earlier hits. These entries were drawn from the full list. Values without a mark were called inactive.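 How the source made its calls: active means inhibition of yeast growth at or above a set limit in either of two replicates at 10 µM; inactive means the rest.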
# Test: TIM10 isogenic control strain growth inhibition – single concentration, luminescence, S. cerevisiae, counter-screen for tim10-1 synthetic lethality project, confirmation (AID 463215);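 further: isogenic wild-type TIM10 control yeast grown in succinate dextrose medium; this counterscreen used the strain with wild-type TIM10; 0% = yeast with DMSO and 100% = medium wells lacking yeast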
# Details: BacTiter-Glo luminescence, 24 h, at 10 µM, stronger effect = higher value
row,Structure (SMILES),inhibition
1,Cc1cc(C)cc(NC(=S)NCCc2c[nH]c3ccccc23)c1,-10.2%
2,C=CS(=O)c1sc(Cl)c(N2CCOCC2)c1[N+](=O)[O-] (stereo not given),87.5% (active)
3,COc1ccc(N2C(=O)CC(Sc3n[nH]c(-c4ccc(C)cc4)n3)C2=O)cc1 (stereo not given),13.8%
4,CCOC(=O)C1=C(C)N=c2s/c(=C\C(=O)OC)c(=O)n2C1c1ccc(OC)cc1 (stereo not given),53.6% (active)
5,c1ccc(-c2nc(NCc3ccco3)c3ccccc3n2)cc1,34% (active)
6,CCc1sc(C(=O)N2CCN(CC(=O)Nc3cccc(F)c3)CC2)cc1C,60.8% (active)
7,Cc1cc(C)c(S(=O)(=O)c2ccccc2)c(OC(=O)c2c(F)cccc2Cl)n1,-5.1%
8,CC1CCCCC1NC(=O)/C(C#N)=C/C=C/c1ccccc1[N+](=O)[O-] (stereo not given),41.3% (active)
9,CC(=NCc1ccc2c(c1)OCO2)C1=C(O)c2ccccc2C1=O,66.2% (active)
10,O=C(O)CCCC(=O)Nc1ccccc1-n1ccnc1,-10.4%
11,Cc1cccc(NC(=O)c2ccc([N+](=O)[O-])o2)c1,81.6% (active)
12,CCN1/C(=C\c2ccc3ccccc3[n+]2CC)Sc2cc(C)ccc21,78.1% (active)
13,CC1CCCC(C)N1C(=O)CN1CCN(c2nc(-c3ccc(F)cc3)cs2)CC1 (stereo not given),39.2% (active)
14,C=C(C)COc1ccc(-c2n[nH]c(C)c2-c2ccccc2)c(O)c1,40.1% (active)
15,COc1ccc(Oc2cn[nH]c2-c2ccc(OC)cc2O)cc1,31% (active)
16,CC1CCC2CCCCC2N1C(=O)c1cc([N+](=O)[O-])cc([N+](=O)[O-])c1 (stereo not given),33% (active)
17,O=C1NC(=O)C2C1C(c1ccc([N+](=O)[O-])cc1)=NN2Cc1ccccc1 (stereo not given),4.5%
18,COc1cccc(NC(=O)CSc2nccn(-c3ccc4c(c3)OCCO4)c2=O)c1,8.7%
19,Cc1[nH]c2ccccc2c1C(=O)COC(=O)c1c(-c2ccccc2)noc1C,36.8% (active)
20,c1ccc(C2=Nc3cccc4cccc(c34)N2)cc1,-39.8%
21,COC(C/C=C/C(=O)[C@@H](C)OCc1ccccc1)OC,39.4% (active)
22,CCN(CC)c1ccc(/C=N/NC(=O)c2cnccn2)c(O)c1,41.4% (active)
23,Nc1cc(OC(=O)c2ccccc2Br)nn1S(=O)(=O)c1ccccc1,48% (active)
24,O=C(ON=C1CCN(S(=O)(=O)c2ccccc2)CC1)c1ccc(Cl)cc1,62.2% (active)
25,COc1cccc(OCc2cc(C(=O)N3CCN(C(=O)c4ccco4)CC3)no2)c1,8.3%

row,Structure (SMILES),inhibition
1,COc1ccc2nc(N3CCN(C(=O)c4ccc([N+](=O)[O-])o4)CC3)sc2c1,82.2% (active)
2,O=C(Nc1ccc2oc(-c3ccccc3F)nc2c1)c1ccco1,62.4% (active)
3,Cc1cc(N=Nc2ccc3ccccc3c2)ccc1O,88.4% (active)
4,c1ccc(-c2nccc(-c3ccc(-n4cnc5ccccc54)cc3)n2)nc1,-3.75%
5,Cc1ccc(Nc2nc(Cl)c(C=O)s2)cc1,10.7%
6,COc1ccc(/C=C(\C#N)C(=O)ONC2=NCCCCC2)cc1,59% (active)
7,FC(F)(F)c1cnc(Oc2ccccc2-c2nnc(-c3ccc(Cl)cc3)o2)c(Cl)c1,5.25%
8,Nc1ccccc1SC(C[N+](=O)[O-])c1ccccc1 (stereo not given),53.5% (active)
9,COc1ccc(S(=O)(=O)N2CCN(C(C)C(=O)Nc3ccc(C(C)C)cc3)CC2)cc1 (stereo not given),38.8% (active)
10,COCCNC(=O)/C(C#N)=C/c1cccc(OCc2ccccc2)c1,69.5% (active)
11,CC(C)(C)C(=O)c1cnc(Nc2ccccc2)s1,21.1%
12,CCOc1ccccc1/C=c1\sc2nc(-c3ccco3)nn2c1=O,48.9% (active)
13,CSCCC(NS(=O)(=O)/C=C/c1ccccc1)C(=O)N1CCC(C)CC1 (stereo not given),2.25%
14,COC(=O)c1sccc1NS(=O)(=O)c1ccc(F)cc1F,42.8% (active)
15,Oc1ccc(/C=N/N(Cc2ccccc2)c2ccccc2)cc1,28.2%
16,Cc1ccoc1C(=O)Nc1cccc(Oc2ccccc2)c1,61% (active)
17,CCCc1[nH]nc2c1C(c1ccc(Br)s1)C(C#N)=C(N)O2 (stereo not given),73.4% (active)
18,CC(=NCc1ccco1)c1c(C(F)(F)F)[nH]n(-c2nc3ccccc3s2)c1=O,57.4% (active)
19,Cc1nc(-c2ccc(NC(=O)c3cccs3)cc2)cs1,-32.7%
20,Cc1ccccc1NCC(=O)N/N=C\c1ccc([N+](=O)[O-])s1,37.2% (active)
21,CN(C)CCCN(C(=O)c1ccc(S(=O)(=O)N2CCCc3ccccc32)cc1)c1nc2ccc(F)cc2s1,41.4% (active)
22,O=C(Nc1cccc(Cl)c1)OCc1ccccn1,41.4% (active)
23,Cc1ccc(-c2ccnc3nc(Sc4ncc(C(F)(F)F)cc4Cl)nn23)cc1,29.6%
24,O=C(NC(Nc1nc2ccc([N+](=O)[O-])cc2s1)(C(F)(F)F)C(F)(F)F)c1ccccc1,77.7% (active)
25,CC(=O)Oc1ccc(N(C(C)=O)S(=O)(=O)c2ccc3ccccc3c2)cc1Br,40.5% (active)

row,Structure (SMILES),inhibition
1,CCc1ccc(OCC(=O)NCC(c2ccc(Cl)cc2)N2CCCCC2)cc1 (stereo not given),44% (active)
2,COc1ccc(Nc2nc(N)nc(CSC(=S)N3CCC(C)CC3)n2)cc1,-1%
3,O=[N+]([O-])c1cccc(Nc2c3ccccc3nc3ccccc23)c1,21.6%
4,Cc1nc2sc(C(=O)c3ccccc3)c(N)c2c2c1CCCC2,23%
5,CCn1c(/C=C/c2ccc([N+](=O)[O-])o2)nc2ccccc2c1=O,80.8% (active)
6,CC(/C=N/NC(=O)c1cc(-c2ccc3ccccc3c2)n[nH]1)=C\c1ccco1,42.5% (active)
7,FC(F)(F)c1cccc(NC(=S)Nc2cccc(Cl)c2)c1,26.8%
8,c1ccc(-c2nnc3n2NC(c2ccc4c(c2)OCO4)S3)cc1 (stereo not given),59.1% (active)
9,Cc1oc2c(c1C(=O)N1CCOCC1)C(=O)c1ccccc1C2=O,22.8%
10,O=C(NCCN1C(=O)S/C(=C\c2cccnc2)C1=O)c1cccc(OC(F)F)c1,-9.15%
11,COc1ccccc1-c1n[nH]c2c1[C@H](C)CC[C@H]2C(C)C,50.2% (active)
12,COc1ccc(CS(=O)/C(Cl)=C(/Cl)C(=O)Nc2ccc(OC)nc2)cc1 (stereo not given),78.3% (active)
13,Cc1ccc(/C=N/NC(=S)NC2CCCCC2)o1,11.8%
14,O=C(/C=C/c1cccs1)c1cc(Cl)ccc1OC(=O)N1CCOCC1,40.2% (active)
15,N/C(=N\OC(=O)Cc1ccccc1[N+](=O)[O-])c1ccc(Br)cc1,53% (active)
16,CNC(=O)/C(C#N)=C/c1c(F)cccc1Cl,40.6% (active)
17,COc1ccc2c(c1)cc1n2CCN=C1NN,51.4% (active)
18,NS(=O)(=O)c1ccc(NC(=S)Nc2ccc(Br)c(Cl)c2)cc1,16.9%
19,COc1ccc(Nc2cc(C)nc(-n3nc(C)cc3C)n2)cc1,34.1% (active)
20,CC(C)NC(=O)/C(C#N)=C\c1ccc(N(C)C)c(Br)c1,46.6% (active)
21,CS(=O)(=O)c1sc2nc(-c3ccccc3)cc(-c3ccccc3)c2c1N,-14.8%
22,CCOC(=O)c1ccc(N2C(=O)CC(N3CCC(C(=O)OCC)CC3)C2=O)cc1 (stereo not given),21.4%
23,Cc1cc(Nc2ccccc2)n(C(=O)c2ccc(N)cc2)n1,57.5% (active)
24,Cc1ccc(-c2nn(C(C)(C)C)c3ncnc(N)c23)cc1,54.8% (active)
25,N#C/C(=C\c1cccnc1)C(=O)Nc1ccc(SC(F)F)cc1,42.2% (active)

row,Structure (SMILES),inhibition
1,C=CCNC(=S)NNC(=O)COc1c(Cl)cc(Cl)cc1Cl,2.85%
2,O=C(NNc1c2ccccc2nc2ccccc12)c1cc2ccccc2cc1O,-21.2%
3,NC(=S)N/N=C/c1coc2cc(Cl)ccc2c1=O,50.8% (active)
4,O=C(Nc1ccc2c(c1)CCC2)c1ccc(Br)s1,44% (active)
5,OC(CNCC1CCCO1)Cn1c2ccc(Br)cc2c2cc(Br)ccc21 (stereo not given),51.4% (active)
6,C=CCNC(=O)c1ccc2c3n(nc2c1)-c1ccc(C)cc1CO3,45.5% (active)
7,CC1CC(=S)Nc2ccccc2N1Cc1ccccc1 (stereo not given),-14.8%
8,CCc1ccc2c(c1)C1(NN=C(c3ccccc3)S1)C(=O)N2 (stereo not given),43.3% (active)
9,Cc1nn(Cc2ccc(Cl)c(Cl)c2)c(C)c1NC(=O)c1cc(C2CC2)on1,33.2% (active)
10,O=C(Nc1nc(-c2ccco2)c(-c2ccco2)s1)c1ccco1,39.9% (active)
11,Cc1cccc(NC(=S)NCc2ccc3[nH]c4c(c3c2)CCCC4)c1,34.5% (active)
12,COc1ccc(/C(N)=N/OC(=O)CCCc2ccccc2)cc1,39.8% (active)
13,O=C(CC(O)(C(F)(F)F)C(F)(F)F)Nc1ccc(Cl)c(Cl)c1,92.4% (active)
14,N#C/C(=C\c1ccccc1C(F)(F)F)C(=O)Nc1ccccc1F,46.9% (active)
15,O=C(CSc1cccc[n+]1[O-])c1ccc(-c2ccccc2)cc1,44.2% (active)
16,COc1ccc(-c2cc(-c3ccc(N)cc3)nc(N)c2C#N)cc1OC,33.8% (active)
17,COc1ccc(C(=O)Nc2ccc(-n3nncc3C(C)(C)C)cc2)cc1,21.1%
18,COc1cc([N+](=O)[O-])ccc1NC(=O)COC(=O)CCOc1ccc(C)cc1,43.4% (active)
19,Cc1nn2c(c1-c1ccccc1)N=C(c1ccco1)CC2c1ccccc1 (stereo not given),-19.4%
20,C[C@@H](NC(=O)OC(C)(C)C)c1nnc(S(=O)(=O)Cc2ccccc2)o1,43.6% (active)
21,COc1ccc(CNC(=O)/C(C#N)=C/c2cccc(OC)c2OC)cc1,80.8% (active)
22,CCN(CC)CCN(C(=O)c1ccc(S(=O)(=O)N2CCOCC2)cc1)c1nc2cc3c(cc2s1)OCCO3,28.1%
23,O=C1c2ccccc2S(=O)(=O)N1CC(O)Cn1c2ccccc2c2ccccc21 (stereo not given),46.1% (active)
24,Cc1cc(C)n(-c2nc(SCC(=O)N3CCCC3)c3c4c(sc3n2)CCCC4)n1,23.4%
25,Cc1ccc2nc(N(CCN(C)C)C(=O)C3=COCCO3)sc2c1,34.9% (active)
